# Measured values: paper PMC4336329 (PLoS ONE, 2015)
# Among all 310,000 compounds or so, about 14,000 (4.5%) showed an effect of 50% or more. Effects have a minus sign here. Many of the other results were omitted from the sample, so strong results are more common in it than they were.
# Target: human ether-à-go-go-related gene (hERG) potassium channel (human, UniProt Q12809)
# Assay: primary screen, population patch clamp on CHO cells stably expressing hERG; higher = less effect of the substance
# 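Also: peak tail current of the secondary pulse compared with the same well before compound.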
# Chain of human ether-à-go-go-related gene (hERG) potassium channel (Q12809 whole entry, looked up): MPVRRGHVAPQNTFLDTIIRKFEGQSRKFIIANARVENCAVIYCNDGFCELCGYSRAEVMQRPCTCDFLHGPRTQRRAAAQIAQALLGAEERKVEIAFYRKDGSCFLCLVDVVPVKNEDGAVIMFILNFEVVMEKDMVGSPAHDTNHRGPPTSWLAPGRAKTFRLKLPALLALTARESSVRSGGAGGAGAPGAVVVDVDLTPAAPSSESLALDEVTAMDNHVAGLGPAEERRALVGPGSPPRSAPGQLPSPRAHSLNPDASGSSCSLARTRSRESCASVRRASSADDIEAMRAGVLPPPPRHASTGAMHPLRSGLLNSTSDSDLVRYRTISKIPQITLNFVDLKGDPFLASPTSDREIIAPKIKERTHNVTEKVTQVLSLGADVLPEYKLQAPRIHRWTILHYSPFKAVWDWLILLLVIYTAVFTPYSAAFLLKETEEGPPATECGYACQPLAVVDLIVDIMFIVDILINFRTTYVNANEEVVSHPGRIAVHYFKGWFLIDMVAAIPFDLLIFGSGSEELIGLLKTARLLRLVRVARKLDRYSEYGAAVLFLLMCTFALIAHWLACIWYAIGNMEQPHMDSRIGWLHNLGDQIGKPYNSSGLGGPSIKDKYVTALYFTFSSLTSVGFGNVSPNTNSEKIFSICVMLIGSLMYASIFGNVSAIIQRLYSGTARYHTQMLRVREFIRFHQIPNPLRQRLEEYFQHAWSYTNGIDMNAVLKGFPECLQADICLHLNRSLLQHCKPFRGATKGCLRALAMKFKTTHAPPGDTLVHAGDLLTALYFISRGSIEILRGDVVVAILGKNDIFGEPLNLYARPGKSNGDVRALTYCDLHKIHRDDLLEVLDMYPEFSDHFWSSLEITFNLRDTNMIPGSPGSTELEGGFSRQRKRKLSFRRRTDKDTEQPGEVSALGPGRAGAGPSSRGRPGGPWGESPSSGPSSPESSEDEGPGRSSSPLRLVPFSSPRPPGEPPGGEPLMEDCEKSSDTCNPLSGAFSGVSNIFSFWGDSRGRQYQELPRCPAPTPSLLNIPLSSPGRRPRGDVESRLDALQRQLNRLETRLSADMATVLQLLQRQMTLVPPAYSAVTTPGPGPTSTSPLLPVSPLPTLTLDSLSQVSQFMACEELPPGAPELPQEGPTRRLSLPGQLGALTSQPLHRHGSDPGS
row,SMILES,"hERG current change (%, negative = inhibition) at 10uM [%]"
1,CC(=O)Nc1cccc(-c2nc3ccccc3[nH]2)c1,1.87
2,COC(=O)[C@@H]1[C@H]2C[C@H]3c4[nH]c5ccccc5c4CCN3C[C@@H]2CC[C@@H]1O.Cl,-22
3,O=C(O)CCn1c(=S)oc2ccccc21,-0.618
4,O=C(N/N=C/c1cccc(F)c1)c1csc2c1CCCC2,-30
5,Cc1cccc(NC(=O)c2ccc(S(=O)(=O)N3CCCCC3)cc2)n1,-6.69
6,COc1ccc2c(C)cc(N3CCN(Cc4ccccc4)CC3)nc2c1,-29.6
7,O=C(CSc1nnc(-c2ccccc2)n1-c1ccccc1)NCc1ccco1,1.47
8,O=C(NC1CCCN(Cc2ccc(Cl)cc2)C1)c1c(F)cccc1F (stereo not drawn),-15.7
9,COc1ccc(OC)c(/C=N/NC(=O)c2cc[n+](CC(=O)c3ccccc3)cc2)c1.[Br-],-5.33
10,N#Cc1cccc(NC(=O)CSc2nnc(C3CC3)n2C2CC2)c1,-52.4
11,Cc1cccc(NC(=O)c2cc([N+](=O)[O-])ccc2N2CCCCC2)n1,-35.1
12,COCCN1CCN(C(=O)C2CCC(=O)N(CCc3ccccc3)C2)CC1 (stereo not drawn),5.79
13,CCCOc1ccc(C(=O)OCCN2CCCCC2)c(O)c1.Cl,-58.7
14,COc1ccc(C(=O)N2CCN(c3ccc(NC(=O)c4cccnc4)cc3)CC2)cc1,-53.7
15,CCCCCC(=O)Nc1cc(N(C)C)nc2ccccc12,-74.9
16,COCCN(C(=O)c1csnn1)C(C(=O)NC1CCCCC1)c1ccccc1F (stereo not drawn),3.83
17,CC(C)c1ccc(NC(=O)C2CCC(CNC(=O)[C@@H]3Cc4ccccc4CN3)CC2)cc1 (stereo partly drawn),9.65
18,Cc1ccc(S(=O)(=O)N2CCN(C(=O)COC(=O)c3c(C)noc3C)CC2)c(C)c1,-18.8
19,COc1ccc(S(=O)(=O)NCC2CCCN(C(=O)CCSC)C2)cc1 (stereo not drawn),18

row,SMILES,"hERG current change (%, negative = inhibition) at 10uM [%]"
1,CCOc1ccc(NC(=O)CN(C)C(=O)c2ccc(C3SCCS3)cc2)cc1OCC,-0.427
2,CC(=O)n1nc(-c2cccnc2)nc1N,-7.75
3,O=C1N=C(N2CCN(c3ccccc3)CC2)S/C1=C/c1cccs1,-49.3
4,CN(C)CCCN(C(=O)CCc1ccccc1)c1nc2ccc(Cl)cc2s1.Cl,-24.4
5,COc1ccc(-c2cc3c(=O)n(CC(=O)NCCCN4CCC(Cc5ccccc5)CC4)ncn3n2)cc1,-72.4
6,CS(=O)(=O)c1ccc2nc(NC(=O)c3cc(-c4ccccc4)nn3-c3ccccc3)sc2c1,8.38
7,COc1ccccc1NC1=NC(C)(C)N=C(N)N1,23.2
8,COc1cc(OC)c(OC)cc1CNCCNC(=O)c1nonc1N.Cl,-0.502
9,COc1ccccc1CNC(=O)COC(=O)Cc1cccc(F)c1,1.78
10,COc1ccccc1CNS(=O)(=O)c1c(C(=O)N2CCCCC2)c(C)n(C)c1C,5.51
11,O=C(CN1CCN(C/C=C/c2ccccc2)CC1)Nc1ccc(F)cc1F,-78.1
12,O=C(CN1CCN(C(=O)c2ccccc2)CC1)Nc1ccc(Cl)cc1F,-71
13,CC1CC(C)CN(CCOc2cccc(Cl)c2Cl)C1.O=C(O)C(=O)O (stereo not drawn),-35.9
14,CN1CCN(c2ccc(NC(=O)c3ccc(-c4cccc([N+](=O)[O-])c4)o3)cc2)CC1,5.35
15,CCOC(=O)C1CCN(C(=O)c2sc3nc(C)nc(N4CCC(C)CC4)c3c2C)CC1,-52.7
16,CCc1ccc(NCc2ccc(OC)c(Cn3ccnc3)c2)cc1,-10.5
17,CC1CC(C)CN(S(=O)(=O)c2ccc(NC(=O)C3CC(=O)N(Cc4ccccc4)C3)cc2)C1 (stereo not drawn),17.3
18,O=C(Nc1c(C(=O)N2CCC(N3CCCCC3)CC2)oc2ccccc12)c1ccc(F)cc1,-65.8
19,COc1ccc(C(=O)N/C(=C/c2cccnc2)C(=O)NCc2ccco2)cc1OC,9.12

row,SMILES,"hERG current change (%, negative = inhibition) at 10uM [%]"
1,NC(=S)N/N=C1\CC(c2ccc3c(c2)OCCCO3)Oc2ccc(F)cc21 (stereo not drawn),6.23
2,Cc1ccc(C(=O)N/C(=C\c2ccco2)C(=O)NCCN2CCOCC2)cc1C,-3.01
3,O=C(CCn1cccn1)N1CCCC(N2CCN(c3cccc(Cl)c3)CC2)C1 (stereo not drawn),-54.1
4,COc1ccc(C(=O)NCCC2=CCCCC2)cc1OC,-3.21
5,CN(C)CC/C=C1/c2cc(F)ccc2Sc2ccc(Cl)cc21.Cl,-34.5
6,O=C(/C=C/c1ccc([N+](=O)[O-])cc1)NCCc1ccc(F)cc1,-60.3
7,CCCn1nnc(NC(=O)c2ccc(OC)cc2)n1,2.42
8,COCC(=O)N1CCCC(C(=O)c2ccc(C(F)(F)F)cc2)C1 (stereo not drawn),-0.113
9,O=C(Nc1ccc(/C=C/c2nc3ccccc3o2)cc1)c1cccc(C(F)(F)F)c1,0.151
10,O=C(c1cccnc1Cl)N(Cc1ccccc1)Cc1ccccc1,-17.7
11,Cc1occc1-c1nnc(SCC(=O)NCCc2ccccc2)n1C(C)c1ccccc1 (stereo not drawn),-31.8
12,NC(=O)N/N=C/c1ccc(-c2cccc(C(F)(F)F)c2)o1,-4.87
13,COc1cccc(CN(C)C(=O)CSCC(=O)Nc2cc(C)on2)c1OC,11.6
14,CCOc1ccccc1N1CC(C(=O)Nc2ccc(S(=O)(=O)N3CCCCC3)cc2)CC1=O (stereo not drawn),-3.91
15,CCn1c(N2CCN(C(=O)Nc3ccc(F)cc3)CC2)nc2ccccc21,-68.2
16,O=[N+]([O-])c1ccc(N2CCNCC2)cc1NCc1ccco1,-28.2
17,O=C(NCCc1c[nH]c2ccccc12)C(F)(F)F,3.79
18,COc1cccc(NC(=O)N(CCCN2CCOCC2)C(C)c2cc3ccccc3o2)c1 (stereo not drawn),-62.5
19,CCSC1=C(C#N)C(c2ccc3c(c2)OCO3)C2=C(CCCC2=O)N1 (stereo not drawn),-23.4
